In all, about 25,000 sequences were measured (“ln(normalized median fluorescence intensity)”: median about 6.7, highest 2% from about 10 on). The sample as a whole holds a higher share of the highest values than the screen did.
Test system: PfHDP1 homeodomain (GST-tagged)
Experiment: gcPBM binding intensity (ln(normalized median fluorescence intensity)); higher = stronger DNA binding
Summary of the method: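 Each value is the highest Masliner-normalised natural-log median intensity across replicate spots of either orientation of a probe. The probes were primer-extended double-stranded 36-bp intergenic genomic sequences on an Agilent 4 × 180k array, alongside negative controls, exposed for 1 h to GST-tagged P. falciparum DNA-binding domains expressed in E. coli. Bound protein was picked up with Alexa488 anti-GST antibody and scanned at 488 nm.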

| Sequence | gcPBM binding intensity (ln) |
| --- | --- |
| GCACATATGAATATAATACACACTTGTATTATTAAT [CACACA_site1841] | 6.59 |
| AATATAAGCAAATACACACACACATATAAATATGTA [CACACA_site7741] | 7.03 |
| AATTTAATATAATGCACACATAAAAAAAAAAAATTC [CACACA_site1504] | 10.6 |
| ATAATTAGTTCAATTTTTTTTTTTTTTTTTTTTTTT [CACACA_negctrl_site1371] | 6.91 |
| AATATTAACAATCGCACACATATTATTTTTCCAAAA [CACACA_site4982] | 7.13 |
| TTTAATTTTCGGTGTGCACACAACTATGAGTTTTTA [CACACA_site3034] | 11.2 |
| TAATAATCAAACTATACACACATAAATAAATATATA [CACACA_site156] | 6.52 |
| TTTATATTTAAAAGGATGCACTACAAATTCTAAATA | 7.36 |
| TTTAATAATTATTAAAGTACAAAATAAATATTGAAT [XGTACX_site7538] | 6.7 |
| ATCAAACAAAAAATAAAAAAATGCGACATGTGTACA [TGCATGCA_negctrl_site164] | 7.34 |
| ACATTAAGACACATTGCACACGTGCACCCATAGAAA [CACACA_site8029] | 10.5 |
| TCCTATATCACAAATGTGCACAGAAAAAAAAAATAT | 11 |
| ACCCATTTTAATTTAGTGCACATTTTACCTTTATAC | 10.1 |
| CATATAAAAATGTGCACACACACACCCATATATATT [CACACA_site1526] | 10.5 |
| ACATAAGATGAAAAATGTACATTCAAAAAATGAAAT [XGTACX_site3227] | 6.52 |
| TTTTTTTTTGTTAAAGTGCATATATTAAATTTTCCT [GTGCAC_site9677] | 7.82 |
| TTTTGTTTAGTGTATTGTACAATATATCTTTATTTT [XGTACX_site5163] | 6.52 |
| AAAATCTAATATAATGCACACATAAAAAAAAATCAA [CACACA_site9211] | 9.65 |
| ATTTTCTTTCTATGCACACGCACGTATTTGCACCCA [CACACA_site3350] | 10.9 |
| TTACACAAACAAATTATGGACACATAAGTAAAAGGA [CACACA_negctrl_site1622] | 6.97 |
| ATAATATTATGTGTGAATATATCTTTAAAAAGGATA [GTGCAC_negctrl_site15] | 6.33 |
| GTTGAAAAAAAAAATGCACACGCATACATATAATAT [CACACA_site8117] | 9.09 |
| ATACTATAATATAAAACACACATATGTACCTTCTAA [CACACA_site7323] | 6.67 |
| AAATATAAAGTGCACACACACAAAAAAAGAAAAAAA [CACACA_site6452] | 8.92 |

| Sequence | gcPBM binding intensity (ln) |
| --- | --- |
| TTTTTAAAATTTTTAAAAATATTATGTTAAATATAT [CACACA_negctrl_site415] | 6.29 |
| TATTTGTAAATCGATACACACATATATCTTAATATA [CACACA_site4273] | 6.28 |
| TACATTTTTATTTTTACACACATATTTATTTATATA [CACACA_site6609] | 7.06 |
| TAAAATAAATTGTGCACACATATTTATAAATATGAA [CACACA_site2331] | 10.7 |
| ATTTCTACTAAAAATACACACGATGATACAACGAAG [CACACA_site1755] | 6.85 |
| AATCATAAACATTATGCACACAAAAATAAAAAAAAA [CACACA_site8289] | 8.58 |
| TATTGTATTTCATATTGTACTAAAAAAAAAAAAAAG [XGTACX_site6694] | 6.24 |
| AATGTAGAAATGGGTGCACACACATATATAATATAT [CACACA_site8799] | 10.2 |
| TACATATAATATATTGCACACGTCAGAATAATATAG [CACACA_site1744] | 10.3 |
| TTCTTAAGGAACGAACGTACAGAATAAAAAGTAAAA [XGTACX_site4294] | 6.61 |
| ATAACTAAATGATATTGTACAAAATAATTATATATT [XGTACX_site1331] | 6.38 |
| GCTTATAAGATATGCACACACAACACTTACAAAAAA [CACACA_site817] | 9.27 |
| CATCCACATATATGTACACACATATATATATATATA [CACACA_site2964] | 9.46 |
| TTGTTCTTTTGAAAGGTGCAAAAGAAAAATAATTAA | 9.53 |
| ATAACCTAATAATACACACACATGAATATATATAAT [CACACA_site4689] | 7.17 |
| TTTGAATACTGAATGGTGCAAATTGTTCTCCCCATG | 10.5 |
| AGAGTACAAGTAAATACACACATATAGATGAAAATA [CACACA_site6635] | 6.88 |
| ATATTTAAATAATATTCACACACAAAATTATATTTT [CACACA_site7955] | 6.44 |
| TTGAAGAATAAATATGCACACATGCATATATTTTTA [CACACA_site5840] | 9.33 |
| GTTTATGTTAAACCATGTACTTAATATTTTATTCTT [XGTACX_site3761] | 6.29 |
| TTTTAATTTATTTATGCACACATATATAATTACACA [CACACA_site8126] | 10.1 |
| ATATATGTAATAAATAGTACACACACACATATATAT [XGTACX_site2817] | 7.35 |
| AAAAATATAATATAATGTACACAAAAAAAAAAATTC [XGTACX_site3657] | 6.63 |
| TATTATAATATTTATACACACATAATTTTGATAAAT [CACACA_site583] | 6.45 |

| Sequence | gcPBM binding intensity (ln) |
| --- | --- |
| TATGTGTATAATAAAAGTACATATATTATTATATAA [XGTACX_site8556] | 6.35 |
| AACATAAATTACTTTTTACACACTAATATAAAATAC [CACACA_site8297] | 6.54 |
| TAAATTATAACGTGCACACATATTTAAAATGAAATG [CACACA_site2820] | 10 |
| ATATTATATATATAGGTGCGAGTATTTTATAAATAT [GTGCAC_site9889] | 6.93 |
| ACTAAACTTATATGTACACACATATAACATTAATTT [CACACA_site2258] | 6.67 |
| TATACTTGTAAATGCACACATAAGATGCGACTAATG [CACACA_site2118] | 9.37 |
| TATTTTTCCCTATGCACACACACCGTATATATAATA [CACACA_site4758] | 10.1 |
| CTTAAATTTTTAAATACACACATACACCCATACACA [CACACA_site4461] | 7.25 |
| GTATGTATATATATATGTACATACTGTTTATCGTTA [XGTACX_site6168] | 6.4 |
| ATTAAGACACATTGCACACGTGCACCCATAGAAAAA [CACACA_site408] | 10.5 |
| ATATATATATATAGTGCACACTTAAGAATATAAAGA [CACACA_site4771] | 10.3 |
| AATATAATAATATTTTGTACATATCCTATGTATGAG [XGTACX_site8601] | 6.5 |
| TTTGTTATATTTAATACACACATATTATAAACACAT [CACACA_site7703] | 6.88 |
| ATACTGTATAGTCGCACACAAAAATATAAAATATTT [CACACA_site6004] | 6.65 |
| ATATTTTATTATATAGGTACACATAATTTCATGTAA [XGTACX_site415] | 6.34 |
| AAAAAAATGAAGAAATGTACAAATTTCATTAATTTT [XGTACX_site354] | 6.05 |
| AGGGAATATTTTTATGCATGTGCTTACACATTACAA [TGCATGCA_site830] | 6.83 |
| TAAATATGCTCACAGATGCACTAACACATTTTTATA [GTGCAC_site9997] | 10.4 |
| TATATAAAAAATAGGTGGTCAACTTAAATATTTTAT [XGTACX_site4495] | 6.46 |
| TTTTTTATTTTGTGCACACACATAAAAATATAAATA [CACACA_site6497] | 11.4 |
| ATTTTTTTTTTTTTATGTACATATAGGTGCAAATCA [XGTACX_site6748] | 11.1 |
| ATTTATATTAAAAGTGTGCACTTTTTTTTTTTTTTT | 8.1 |
| TTTAAAATGGGACTTTGAAAAAAAAAAAAAAAAACA [TGCATGCA_negctrl_site111] | 6.1 |
| ATATATATAAAATGTTGTACATATATATAAATAATA [XGTACX_site1661] | 6.15 |

| Sequence | gcPBM binding intensity (ln) |
| --- | --- |
| AAAATATTTATTACTTCACACATTATTGTATTTATA [CACACA_site5082] | 6.5 |
| ATTTGATAGACACATGCACACATGCAATACTTTATT [CACACA_site5633] | 9.05 |
| TATTAACAAAATTTTTAACACACAAAAAAAAAAAAA [CACACA_site8542] | 6.18 |
| TATATTATTAATTAAGCACACATTATTTTTATAATA [CACACA_site3982] | 6.37 |
| TACGTAATAATATGCACACAAATAAACTTTATAAAT [CACACA_site3501] | 9.89 |
| TATAAATGTATACAAGTGCATATTATTCACACATAA | 8.59 |
| ATATATGTAACATATTGTACATATATGTATGTATGT [XGTACX_site3281] | 6.97 |
| TCAAAAAAAAAAAAAAAAAAAAAAAAAAAAAAAAAA [CACACA_negctrl_site1753] | 5.92 |
| TATATATAATTTTATACATGCACATATTATATATAT [TGCATGCA_site1036] | 8.4 |
| GTATATATATATATATGCAAATGTATAAATCTACAT [CACACA_negctrl_site546] | 7.32 |
| GTAGACTGAAACCACACACACATATATATATATATT [CACACA_site605] | 6.93 |
| AAATAAAATCATAATGTGCGCATATAAATTTGTAGG [GTGCAC_site9662] | 8.1 |
| ATGTAGAAGTAATGCACACATATGTATTTATATATA [CACACA_site5391] | 10.9 |
| TTATGGAAAAATATAACACACAATGATTTTTTATAA [CACACA_site1831] | 6.33 |
| TTCCAAAAAGTTATTACACACATATGTGCACATATA [CACACA_site6465] | 11.2 |
| AAGAAAAGCATAGATGCACACATATATATATATATA [CACACA_site8675] | 9.35 |
| ATATATATTTATATATATATATATATATATATGTAT [GTGCAC_negctrl_site220] | 7.92 |
| CAAAAAAACAAACACACACACACACCCATATATATA [CACACA_site3653] | 6.85 |
| TACAATAAGGATAAGTGTACATATGTGCATACATAT [XGTACX_site7188] | 10.6 |
| AAATAAATAATTTAATGTACATATATAATATATATA [XGTACX_site1831] | 6.81 |
| ATACATCAAGGACACACACACACACCCACACCCACA [CACACA_site8013] | 6.71 |
| ATATTTAATGTTAATTGTACATATTATATATATATA [XGTACX_site6095] | 8.49 |
| TGTAGAAATGGGTGCACACACATATAAAATCTATAT [CACACA_site7224] | 10.4 |

From the supplement of paper PMC11417369
